Assay results published in PMC7862700, “An all-to-all approach to the identification of sequence-specific readers for epigenetic DNA modifications on cytosine”.

How the values were obtained:
Assay in all cases: DAPPL (digital affinity profiling via proximity ligation, sequencing); 10 mM Tris-HCl pH 7.5, 50 mM NaCl, 1 mM DTT, 4% glycerol, room temperature, 30 min; GST-TFs on glutathione beads, 16-mer random dsDNA library, 0.1% formaldehyde crosslink after washing; high values mean tight binding
Conditions in all cases: protein: recombinant; tags: N-terminal GST; dsDNA, one strand shown
ERF = target: T1, ERF (Homo sapiens, UniProt P50548 1-548)
T1 sequence: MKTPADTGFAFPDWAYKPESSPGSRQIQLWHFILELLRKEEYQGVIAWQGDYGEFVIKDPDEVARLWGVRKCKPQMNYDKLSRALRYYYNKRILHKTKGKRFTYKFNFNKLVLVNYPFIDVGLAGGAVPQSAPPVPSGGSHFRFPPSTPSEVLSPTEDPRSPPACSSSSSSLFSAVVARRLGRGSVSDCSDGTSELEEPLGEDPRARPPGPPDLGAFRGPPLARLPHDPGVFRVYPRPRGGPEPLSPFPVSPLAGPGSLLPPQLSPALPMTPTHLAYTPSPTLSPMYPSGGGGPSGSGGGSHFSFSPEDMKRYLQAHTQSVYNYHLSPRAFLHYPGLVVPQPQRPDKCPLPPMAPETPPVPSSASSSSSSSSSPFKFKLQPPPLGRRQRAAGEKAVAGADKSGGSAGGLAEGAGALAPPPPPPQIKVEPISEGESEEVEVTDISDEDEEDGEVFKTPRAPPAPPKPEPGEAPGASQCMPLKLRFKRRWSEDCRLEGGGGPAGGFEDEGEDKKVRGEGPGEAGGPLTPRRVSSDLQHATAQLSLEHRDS
Procedure, shortened: (§1)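 Yeast served to express human transcription factors as GST fusions, which were then captured on glutathione beads and labelled with DNA barcodes. Pooled with a tag-only sample, they were incubated with 200 nmole of a 16-mer random double-stranded DNA library for 30 min at room temperature in Tris/NaCl/DTT/glycerol buffer, washed, crosslinked with 0.1% formaldehyde, ligated by proximity, amplified by PCR and sequenced. Dividing each hexamer's read frequency for a factor by its frequency for the tag-only sample gives the binding signal.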

ETV3L = target: T2, ETV3L (Homo sapiens, UniProt Q6ZN32 1-361)
T2 sequence: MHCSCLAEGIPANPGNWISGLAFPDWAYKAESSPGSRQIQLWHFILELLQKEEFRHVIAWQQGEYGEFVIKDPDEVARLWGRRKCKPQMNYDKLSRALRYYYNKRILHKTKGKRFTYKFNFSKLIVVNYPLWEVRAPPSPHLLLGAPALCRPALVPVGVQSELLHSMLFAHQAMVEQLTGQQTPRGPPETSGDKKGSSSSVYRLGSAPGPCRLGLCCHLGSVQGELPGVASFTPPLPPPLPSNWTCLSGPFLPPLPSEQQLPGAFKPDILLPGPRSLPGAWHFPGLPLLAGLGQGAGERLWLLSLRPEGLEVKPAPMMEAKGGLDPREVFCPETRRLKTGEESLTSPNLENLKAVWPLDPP
Procedure, shortened: as §1

ETS2 = target: T3, ETS2 (Homo sapiens, UniProt P15036 1-469)
T3 sequence: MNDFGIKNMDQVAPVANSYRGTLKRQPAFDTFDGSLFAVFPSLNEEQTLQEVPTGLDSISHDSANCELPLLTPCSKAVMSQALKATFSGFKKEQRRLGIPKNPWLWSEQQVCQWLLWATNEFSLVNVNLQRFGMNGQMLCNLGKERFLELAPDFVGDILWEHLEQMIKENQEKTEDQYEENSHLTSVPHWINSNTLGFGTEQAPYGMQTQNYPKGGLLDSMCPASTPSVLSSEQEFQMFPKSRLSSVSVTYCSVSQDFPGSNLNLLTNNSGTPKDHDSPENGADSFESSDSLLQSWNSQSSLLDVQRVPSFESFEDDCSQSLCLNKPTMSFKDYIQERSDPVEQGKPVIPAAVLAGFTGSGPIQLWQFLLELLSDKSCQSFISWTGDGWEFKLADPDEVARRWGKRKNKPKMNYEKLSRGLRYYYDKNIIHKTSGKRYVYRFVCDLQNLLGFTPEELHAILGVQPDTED
Procedure, shortened: as §1

SPDEF = target: T4, SPDEF (Homo sapiens, UniProt O95238 1-335)
T4 sequence: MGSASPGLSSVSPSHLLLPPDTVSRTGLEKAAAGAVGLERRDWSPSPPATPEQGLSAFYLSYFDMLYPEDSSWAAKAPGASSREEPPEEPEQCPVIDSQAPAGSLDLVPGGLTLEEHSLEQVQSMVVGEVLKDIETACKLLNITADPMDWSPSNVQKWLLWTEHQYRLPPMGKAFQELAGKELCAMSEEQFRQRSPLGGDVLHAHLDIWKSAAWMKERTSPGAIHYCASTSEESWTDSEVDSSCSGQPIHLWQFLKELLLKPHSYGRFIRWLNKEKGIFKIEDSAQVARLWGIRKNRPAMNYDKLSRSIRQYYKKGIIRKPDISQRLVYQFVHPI
Procedure, shortened: as §1

ETV7 = target: T5, ETV7 (Homo sapiens, UniProt Q9Y603 1-341)
T5 sequence: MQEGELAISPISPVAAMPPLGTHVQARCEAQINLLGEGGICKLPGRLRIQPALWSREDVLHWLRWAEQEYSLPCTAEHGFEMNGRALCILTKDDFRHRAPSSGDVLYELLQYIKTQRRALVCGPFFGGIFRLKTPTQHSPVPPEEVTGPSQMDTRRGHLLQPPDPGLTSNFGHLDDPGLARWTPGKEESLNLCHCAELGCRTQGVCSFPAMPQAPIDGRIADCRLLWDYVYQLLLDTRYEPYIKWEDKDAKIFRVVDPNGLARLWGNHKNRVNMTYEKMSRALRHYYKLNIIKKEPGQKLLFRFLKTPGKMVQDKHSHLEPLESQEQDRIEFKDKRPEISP
Procedure, shortened: as §1

ELF5 = target: T6, ELF5 (Homo sapiens, UniProt Q9UKW6-2 1-255)
T6 sequence: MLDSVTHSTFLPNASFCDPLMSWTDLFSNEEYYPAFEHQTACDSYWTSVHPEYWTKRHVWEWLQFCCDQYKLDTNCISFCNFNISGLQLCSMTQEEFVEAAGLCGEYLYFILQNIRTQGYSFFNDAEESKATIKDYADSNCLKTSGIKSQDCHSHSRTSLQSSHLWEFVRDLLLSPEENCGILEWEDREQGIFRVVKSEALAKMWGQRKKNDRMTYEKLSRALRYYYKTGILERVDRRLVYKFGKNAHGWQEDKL
Procedure, shortened: as §1

ETV3 = target: T7, ETV3 (Homo sapiens, UniProt P41162-2 1-143)
T7 sequence: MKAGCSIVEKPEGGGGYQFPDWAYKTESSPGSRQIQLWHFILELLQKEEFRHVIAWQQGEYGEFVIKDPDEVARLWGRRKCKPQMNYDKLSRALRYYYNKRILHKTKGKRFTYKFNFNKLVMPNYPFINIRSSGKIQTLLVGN
Procedure, shortened: as §1

ETV6 = ETV6 (Homo sapiens, UniProt P41212 1-452)
Sequence of ETV6 (P41212 whole entry): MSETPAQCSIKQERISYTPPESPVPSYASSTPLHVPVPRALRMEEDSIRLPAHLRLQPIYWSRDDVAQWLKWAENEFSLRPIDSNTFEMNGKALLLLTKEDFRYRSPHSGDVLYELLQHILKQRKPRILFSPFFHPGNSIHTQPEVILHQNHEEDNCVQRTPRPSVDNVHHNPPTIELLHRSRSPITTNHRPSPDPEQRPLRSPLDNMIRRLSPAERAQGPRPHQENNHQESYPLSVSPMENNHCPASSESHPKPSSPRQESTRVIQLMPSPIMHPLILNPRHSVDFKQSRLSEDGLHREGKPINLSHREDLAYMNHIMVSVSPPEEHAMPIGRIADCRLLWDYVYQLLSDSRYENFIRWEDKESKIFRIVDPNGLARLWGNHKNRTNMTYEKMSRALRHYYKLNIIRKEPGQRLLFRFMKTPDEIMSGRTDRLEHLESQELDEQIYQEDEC
Procedure, shortened: as §1

Sequence	binding signal (ERF)	binding signal (ETV3L)	binding signal (ETS2)	binding signal (SPDEF)	binding signal (ETV7)	binding signal (ELF5)	binding signal (ETV3)	binding signal (ETV6)
GTGACC	1.24 fold enrichment (6-mer frequency, TF over GST control)	1.26 fold enrichment (6-mer frequency, TF over GST control)	1.25 fold enrichment (6-mer frequency, TF over GST control)	1.32 fold enrichment (6-mer frequency, TF over GST control)	1.3 fold enrichment (6-mer frequency, TF over GST control)	1.25 fold enrichment (6-mer frequency, TF over GST control)	1.38 fold enrichment (6-mer frequency, TF over GST control)	1.1 fold enrichment (6-mer frequency, TF over GST control)
GACTAC	1.19 fold enrichment (6-mer frequency, TF over GST control)	1.17 fold enrichment (6-mer frequency, TF over GST control)	1.08 fold enrichment (6-mer frequency, TF over GST control)	1.1 fold enrichment (6-mer frequency, TF over GST control)	1.17 fold enrichment (6-mer frequency, TF over GST control)	1.24 fold enrichment (6-mer frequency, TF over GST control)	1.11 fold enrichment (6-mer frequency, TF over GST control)	1.11 fold enrichment (6-mer frequency, TF over GST control)
TAGGAA	1.17 fold enrichment (6-mer frequency, TF over GST control)	1.15 fold enrichment (6-mer frequency, TF over GST control)	1.19 fold enrichment (6-mer frequency, TF over GST control)	1.11 fold enrichment (6-mer frequency, TF over GST control)	1.04 fold enrichment (6-mer frequency, TF over GST control)	1.29 fold enrichment (6-mer frequency, TF over GST control)	1.22 fold enrichment (6-mer frequency, TF over GST control)	1.37 fold enrichment (6-mer frequency, TF over GST control)
GCCCCT	1.27 fold enrichment (6-mer frequency, TF over GST control)	1.3 fold enrichment (6-mer frequency, TF over GST control)	1.27 fold enrichment (6-mer frequency, TF over GST control)	1.37 fold enrichment (6-mer frequency, TF over GST control)	1.22 fold enrichment (6-mer frequency, TF over GST control)	1.2 fold enrichment (6-mer frequency, TF over GST control)	1.23 fold enrichment (6-mer frequency, TF over GST control)	1.23 fold enrichment (6-mer frequency, TF over GST control)
AACCAC	1.18 fold enrichment (6-mer frequency, TF over GST control)	1.16 fold enrichment (6-mer frequency, TF over GST control)	1.14 fold enrichment (6-mer frequency, TF over GST control)	1.08 fold enrichment (6-mer frequency, TF over GST control)	1.03 fold enrichment (6-mer frequency, TF over GST control)	1.13 fold enrichment (6-mer frequency, TF over GST control)	1.17 fold enrichment (6-mer frequency, TF over GST control)	1.19 fold enrichment (6-mer frequency, TF over GST control)
TGTTCA	1.32 fold enrichment (6-mer frequency, TF over GST control)	1.23 fold enrichment (6-mer frequency, TF over GST control)	1.2 fold enrichment (6-mer frequency, TF over GST control)	1.3 fold enrichment (6-mer frequency, TF over GST control)	1.25 fold enrichment (6-mer frequency, TF over GST control)	1.2 fold enrichment (6-mer frequency, TF over GST control)	1.25 fold enrichment (6-mer frequency, TF over GST control)	1.14 fold enrichment (6-mer frequency, TF over GST control)
CCCCTG	1.39 fold enrichment (6-mer frequency, TF over GST control)	1.13 fold enrichment (6-mer frequency, TF over GST control)	1.21 fold enrichment (6-mer frequency, TF over GST control)	1.17 fold enrichment (6-mer frequency, TF over GST control)	1.13 fold enrichment (6-mer frequency, TF over GST control)	1.15 fold enrichment (6-mer frequency, TF over GST control)	1.07 fold enrichment (6-mer frequency, TF over GST control)	1.07 fold enrichment (6-mer frequency, TF over GST control)
TGGAAT	1.22 fold enrichment (6-mer frequency, TF over GST control)	1.3 fold enrichment (6-mer frequency, TF over GST control)	1.3 fold enrichment (6-mer frequency, TF over GST control)	1.28 fold enrichment (6-mer frequency, TF over GST control)	1.27 fold enrichment (6-mer frequency, TF over GST control)	1.18 fold enrichment (6-mer frequency, TF over GST control)	1.24 fold enrichment (6-mer frequency, TF over GST control)	1.15 fold enrichment (6-mer frequency, TF over GST control)
GATGAA	1.17 fold enrichment (6-mer frequency, TF over GST control)	1.25 fold enrichment (6-mer frequency, TF over GST control)	1.19 fold enrichment (6-mer frequency, TF over GST control)	1.15 fold enrichment (6-mer frequency, TF over GST control)	1.24 fold enrichment (6-mer frequency, TF over GST control)	1.17 fold enrichment (6-mer frequency, TF over GST control)	1.11 fold enrichment (6-mer frequency, TF over GST control)	1.18 fold enrichment (6-mer frequency, TF over GST control)
CAACTA	1.24 fold enrichment (6-mer frequency, TF over GST control)	1.29 fold enrichment (6-mer frequency, TF over GST control)	1.3 fold enrichment (6-mer frequency, TF over GST control)	1.32 fold enrichment (6-mer frequency, TF over GST control)	1.24 fold enrichment (6-mer frequency, TF over GST control)	1.26 fold enrichment (6-mer frequency, TF over GST control)	1.2 fold enrichment (6-mer frequency, TF over GST control)	1.25 fold enrichment (6-mer frequency, TF over GST control)
TATATG	1.48 fold enrichment (6-mer frequency, TF over GST control)	1.35 fold enrichment (6-mer frequency, TF over GST control)	1.38 fold enrichment (6-mer frequency, TF over GST control)	1.29 fold enrichment (6-mer frequency, TF over GST control)	1.29 fold enrichment (6-mer frequency, TF over GST control)	1.39 fold enrichment (6-mer frequency, TF over GST control)	1.41 fold enrichment (6-mer frequency, TF over GST control)	1.34 fold enrichment (6-mer frequency, TF over GST control)
CAAGCA	1.15 fold enrichment (6-mer frequency, TF over GST control)	1.17 fold enrichment (6-mer frequency, TF over GST control)	1.25 fold enrichment (6-mer frequency, TF over GST control)	1.06 fold enrichment (6-mer frequency, TF over GST control)	1.1 fold enrichment (6-mer frequency, TF over GST control)	1.11 fold enrichment (6-mer frequency, TF over GST control)	1.16 fold enrichment (6-mer frequency, TF over GST control)	1.14 fold enrichment (6-mer frequency, TF over GST control)
TGCTTG	1.14 fold enrichment (6-mer frequency, TF over GST control)	1.13 fold enrichment (6-mer frequency, TF over GST control)	1.14 fold enrichment (6-mer frequency, TF over GST control)	1.11 fold enrichment (6-mer frequency, TF over GST control)	1.19 fold enrichment (6-mer frequency, TF over GST control)	1.04 fold enrichment (6-mer frequency, TF over GST control)	1.17 fold enrichment (6-mer frequency, TF over GST control)	1.11 fold enrichment (6-mer frequency, TF over GST control)
CCCGGC	1.06 fold enrichment (6-mer frequency, TF over GST control)	1.19 fold enrichment (6-mer frequency, TF over GST control)	1.16 fold enrichment (6-mer frequency, TF over GST control)	1.28 fold enrichment (6-mer frequency, TF over GST control)	1.13 fold enrichment (6-mer frequency, TF over GST control)	1.14 fold enrichment (6-mer frequency, TF over GST control)	1.27 fold enrichment (6-mer frequency, TF over GST control)	1.22 fold enrichment (6-mer frequency, TF over GST control)
TTTGTG	1.23 fold enrichment (6-mer frequency, TF over GST control)	1.12 fold enrichment (6-mer frequency, TF over GST control)	1.11 fold enrichment (6-mer frequency, TF over GST control)	1.23 fold enrichment (6-mer frequency, TF over GST control)	1.2 fold enrichment (6-mer frequency, TF over GST control)	1.18 fold enrichment (6-mer frequency, TF over GST control)	1.13 fold enrichment (6-mer frequency, TF over GST control)	1.14 fold enrichment (6-mer frequency, TF over GST control)
